From PubChem BioAssay AID504332 (National Center for Advancing Translational Sciences (NCATS), 2011)
In all, about 350,000 compounds went through this assay and about 31,000 (8.9%) were called active. About 15% were inconclusive and are not listed. Calls come from the whole dose curve; as a rule, active = well fitted inhibition curve with a large enough effect; inconclusive = small, poorly fitted or top-dose-only effect; inactive = no such curve, though single readings can be large or run the other way. The list comes from a sample in which actives are over-represented; it also holds similar structures and randomly drawn compounds.

The molecules below were run against Histone-lysine N-methyltransferase EHMT2 (Homo sapiens) (UniProt Q96KQ7) (assay: qHTS Assay for Inhibitors of Histone Lysine Methyltransferase G9a). Settings: G9a H3K9 monomethylation, AlphaScreen, 2 h; series mostly up to 59 µM; activity, negative = inhibition: at the top concentration.
Procedure, shortened: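 G9a (20 nM) was preincubated 15 min with compound, then reacted 2 h at room temperature with 500 nM biotin-H3K9 peptide and 20 µM SAM. Monomethyl-H3K9 detected by AlphaScreen using anti-H3K9me1 antibody.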
% is set by controls: 0 for no effect and ±100 for the full control effect; potency is the fitted concentration of half-maximal effect.
Note: nearly all actives have a fitted effect of over 75% in size.

Histone-lysine N-methyltransferase EHMT2 (Homo sapiens), sequence (Q96KQ7 913-1193 limits assumed): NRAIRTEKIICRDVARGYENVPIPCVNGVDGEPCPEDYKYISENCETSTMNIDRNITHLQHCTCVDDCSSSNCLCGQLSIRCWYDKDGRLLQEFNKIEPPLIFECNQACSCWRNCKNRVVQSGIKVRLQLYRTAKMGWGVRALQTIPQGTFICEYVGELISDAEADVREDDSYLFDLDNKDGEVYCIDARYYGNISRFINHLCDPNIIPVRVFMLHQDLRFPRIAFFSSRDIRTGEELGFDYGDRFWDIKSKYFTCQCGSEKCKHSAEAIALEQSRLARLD

activity, negative = inhibition, inactive:
Cc1nnc(SCC(=O)Nn2cnnc2)s1 2.7% [at 102 µM]
Cc1cc(C)cc(NC(=O)Cc2csc(C)n2)c1 10.3%
CCCN1CCN(CCCNC(=O)c2ccc3nc(Cc4ccccc4)oc3c2)CC1 4.53%
Cc1ccsc1C(=O)NC1CCCCC1C (stereo not given) 16.6% [at 12.7 µM]
O=C(NC1CCCCCC1)C1CCN(C(=O)c2ccc(Cl)cc2)CC1 6.11% [at 12.7 µM]
O=S(=O)(NCC1OCCc2ccccc21)c1ccccc1 (stereo not given) -24.8% [at 2.33 µM]
CC(OC(=O)/C=C/c1ccccc1)C(=O)Nc1ccc(C(N)=O)cc1 (stereo not given) 0.935% [at 12.7 µM]
COc1ccc(Cl)cc1NC(=O)C(C)Sc1nc2c(c(=O)[nH]1)CCCC2 (stereo not given) -28.6%
O=C(CCn1c(=O)c2sccc2n(Cc2ccc(F)cc2)c1=O)NCc1ccc2c(c1)OCO2 -1.21%
Cc1cccc(C(C)C)c1NC(=O)COC(=O)C1CC(=O)N(Cc2ccccc2)C1 (stereo not given) 7.15% [at 0.501 µM]
CCc1ccc(NC(=O)CCCc2nnc3n(CCCOC)c(=O)c4sccc4n23)cc1 -5.06%
CC(=O)Nc1ccc(S(=O)(=O)N2CCN(c3ccccc3)CC2)cc1 1.17%
Cc1cccc(N2CCN(Cc3c(C)n(C)n(-c4ccccc4)c3=O)CC2)c1C 11.6% [at 12.7 µM]
O=C1C=C(c2cccc(Cl)c2)C[C@@H](c2ccc(F)cc2)C1 6.54% [at 0.501 µM]
CCCCCn1c(=O)[nH]c2cc(C(=O)Nc3ccc(F)cc3)ccc2c1=O 2.02%
CCS(=O)(=O)N1CCc2cc(C(=O)NCc3ccc(OC)cc3)ccc21 -45%
COCCNC(=O)C1CCN(S(=O)(=O)c2ccc3c(c2)OCCO3)CC1 2.44% [at 0.501 µM]
O=C(CN1C(=O)NC2(CCCCC2)C1=O)NCCc1c[nH]c2ccccc12 52.5% [at 102 µM]
Cc1cccc(C(=O)Nc2ccc(-c3nc4ncccc4o3)cc2C)c1 -23.1%
CCNC(=O)c1cc2n(n1)CCCN(Cc1ccc(C)cc1)C2=O -1.49% [at 12.7 µM]
CCOC(=O)N1CCN(Cc2nc(N)nc(Nc3ccc(C)cc3)n2)CC1 -23.8% [at 2.33 µM]
CN1/C(=C\C(=O)c2cccnc2Cl)C(C)(C)c2ccccc21 -5.31%
COc1ccc(OCCCC(=O)OC(C)C(=O)Nc2ccccc2[N+](=O)[O-])cc1 (stereo not given) -1.74% [at 2.33 µM]
COc1cc(Cl)c(NC(=O)C(NS(=O)(=O)c2cccs2)C(C)C)c(OC)c1 (stereo not given) 10.2%
CC(C)(C)C(=O)CSc1ccc(S(=O)(=O)N2CCCC2)cn1 -13.9% [at 2.33 µM]
CCc1ccc(-n2nc(C)c3c(C)cc(=O)n(CC(=O)Nc4ccc(F)cc4C)c32)cc1 13.4%
Cc1ccc(Oc2c(C(F)(F)F)oc3c(CN4CCCCC4)c(O)ccc3c2=O)cc1 -2.63%
CCCCc1nc2ccccc2c(=O)n1NC(=O)c1c(O)c2cccc3c2n(c1=O)CC3 7.74%
c1ccc(-c2oc3ncnc(N4CCOCC4)c3c2-c2ccccc2)cc1 -7.86% [at 12.7 µM]
Cc1cccc(C)c1NC(=O)CSc1nc2c([nH]1)c(=O)n(C)c(=O)n2C 1.79%
CCn1c(SCC(=O)Nc2cc(C)c(Cl)cc2OC)nnc1-c1ccco1 -6.92%
CC(NS(=O)(=O)c1ccc(Cl)cc1)C(=O)Nc1ccc2c(c1)OCCO2 (stereo not given) 15.8% [at 102 µM]
COc1ccc(Cl)cc1S(=O)(=O)N1CCC(O)(c2ccc(Cl)cc2)CC1 39.4%
Cc1ccc(/C=N/NC(=O)c2sccc2OCc2ccc(F)cc2)cc1 -13.6%
CCn1c(SCC(=O)Nc2ccc(S(=O)(=O)Nc3onc(C)c3C)cc2)nnc1-c1ccccc1 -43.1%
COc1ccc2c(CNCCc3ccccc3C)c(C(=O)O)n(Cc3ccccc3C)c2c1 -17.1%
Nc1cc(N)nc(SCC(=O)Nc2cccc(S(=O)(=O)N3CCCCC3)c2)n1 -10.4%
CC(C(=O)N1CCc2ccccc21)N(C)CC(=O)Nc1ccc(F)cc1 (stereo not given) 13.8% [at 12.7 µM]
O=C(COC(=O)c1cccc(Cl)c1)Nc1ccc2[nH]c(=O)[nH]c2c1 10.7% [at 2.33 µM]
O=C(COC(=O)c1ccccn1)NNC(=O)c1ccc([N+](=O)[O-])cc1 6.96% [at 102 µM]
Cc1cccc(OCCC(=O)OCc2csc(CC(=O)Nc3ccccc3C)n2)c1 -6.68% [at 12.7 µM]
C[C@H](NC(=O)OC(C)(C)C)c1nnc(SCC(N)=O)o1 0.361% [at 102 µM]
Cc1cccc(CC(=O)Nc2cccc(-c3cn4cccnc4n3)c2)c1 0.135%
COc1cccc(C(=O)Nc2ccc(N3CCN(C(=O)c4ccco4)CC3)cc2)c1 -10.2% [at 102 µM]
CCc1cc2c(cc3c(=O)n(CC(=O)N4CCN(c5cc(Cl)ccc5C)CC4)ncn32)s1 0.716%
Brc1cccc(-c2nnn3c2nc(NC2CCCCC2)c2ccccc23)c1 14.7%
CCC(=O)c1ccc(OCC(=O)Nc2ccc(N3CCCCC3)cc2)cc1 13.1% [at 12.7 µM]
CC(=O)Nc1ccc(S(=O)(=O)N2CCC(C(=O)N[C@@H](Cc3ccccc3)C(=O)O)CC2)cc1 13.7% [at 102 µM]
COc1ccc(CNC(=O)c2ccc3oc(C(C)C)nc3c2)cc1 12% [at 0.501 µM]
CC(C)c1cc(C(=O)O)on1 7.05%
O=C(OCC(=O)N1CCOCC1)c1ccc2ccccc2c1 0.153%
Cc1ccc(Nc2nnc(-c3ccc(C)c(S(=O)(=O)N4CCCCC4)c3)c3ccccc23)cc1 12.6%
Cc1ccccc1-c1nc2cc(NC(=O)c3cccc(OCCC(C)C)c3)ccc2o1 0.952%
O=S(=O)(NCCc1ccc(Cl)cc1)c1cccs1 41% [at 102 µM]
Cc1ccc(C(=O)Nc2nnc(-c3cccs3)s2)cc1C -1.27% [at 12.7 µM]
COc1ccccc1C1=CC(=O)C[C@H](c2ccc(F)cc2)C1 -10.3% [at 0.501 µM]
COc1ccc(CCN(Cc2cc3cccc(C)c3[nH]c2=O)C(=O)N2CCCC2)cc1OC -36.8% [at 12.7 µM]
CCOC(=O)c1nnn(CC(=O)NC(=O)Nc2ccccc2F)c1C(=O)OCC -35.9%
COc1ccc(CCNc2nc(-c3ccc(Cl)cc3)cc(C(F)(F)F)n2)cc1OC 30.5%
COc1cc(/C=C2\C(=N)N3N=C(CC(=O)N4CCOCC4)SC3=NC2=O)cc(OC)c1OC 78.5% [at 102 µM]
Cc1cnc(NC(=O)c2ccc(Cl)nc2)s1 26.6% [at 102 µM]
COc1ccccc1C(=O)Nc1c(C(=O)Nc2ccc(C)cc2)oc2ccccc12 -5.27%
Cc1cc(=O)[nH]c(SCC(N)=O)c1C#N 9.52% [at 2.33 µM]
C/C(=N\NC(=O)c1nc(C)cc(C)n1)c1ccccc1 5.99%
COc1ccc(S(=O)(=O)NCC(c2ccc(N(C)C)cc2)N2CCCC2)cc1 (stereo not given) 0.776% [at 12.7 µM]
O=C1CSC(c2cccc(F)c2)N1c1ccccc1F (stereo not given) -5.4% [at 12.7 µM]
NS(=O)(=O)c1cc(C(=O)OCC(=O)NNC(=O)c2ccccc2)ccc1Cl 10.6%
Oc1c(C(c2ccccc2Cl)N2CCOCC2)sc2nc(-c3ccco3)nn12 (stereo not given) -31.5%
O=C(/C=C/c1cccc([N+](=O)[O-])c1)OCC(=O)N1CCOCC1 12.5% [at 12.7 µM]
CCNC(=O)N1CCCC(C(=O)c2ccc(-c3ccccc3)cc2)C1 (stereo not given) 51.8% [at 102 µM]
CCOc1ccc(NC(=O)CC2C(=O)N(c3cccc(OC)c3)C(=O)N2C2CCCCC2)cc1 (stereo not given) -36.5%
CCC1Oc2ccc(Cl)cc2N(CC(=O)O)C1=O (stereo not given) -29.8% [at 102 µM]
Cc1oc(-c2ccccc2)nc1Cn1c(SCc2cccc(C(F)(F)F)c2)nc2cccnc21 -29.7%
O=C(COC(=O)c1ncc(Cl)c(Cl)c1Cl)NCc1ccccc1 -8.95%
COC(=O)c1nc(NC(=O)c2ccccc2)n[nH]1 -8.15% [at 12.7 µM]
COc1ccc2oc(-c3ccc(C)c(NC(=O)c4sc5ccccc5c4Cl)c3)nc2c1 -23.3%

Potency, active:
CCCNC(=O)c1c(N)n(-c2ccc(S(N)(=O)=O)cc2)c2nc3ccccc3nc12 50.1 µM
CN1CCN(S(=O)(=O)c2ccc(N3CCN(c4ccccc4O)CC3)c([N+](=O)[O-])c2)CC1 39.8 µM
CCOc1cc(-c2nnc(SCC(=O)NC3CCCCC3)nc2-c2ccc(OC)c(OCC)c2)ccc1OC 8.91 µM
CCC(CC)c1nnc(NS(=O)(=O)Cc2ccccc2)s1 5.01 µM
CCc1nnc(NC(=O)C2CC(=O)N(c3ccc4c(c3)OCCO4)C2)s1 (stereo not given) 10 µM
C[N+]1(CC(O)COc2ccccc2)CCN(C(=O)c2ccc([N+](=O)[O-])cc2)CC1 (stereo not given) 6.31 µM
COc1ccc(N=Cc2c(O)[nH]c3ccccc23)cc1OC 50.1 µM
O=C(O)c1cccc(S(=O)(=O)Nc2ccc(O)cc2Sc2nc3ccccc3s2)c1 7.94 µM
O=C(CN1CCN(S(=O)(=O)/C=C/c2ccccc2)CC1)NC(=O)NCc1ccco1 20 µM
O=[N+]([O-])c1cc([N+](=O)[O-])c2cccnc2c1O 31.6 µM
Cc1cccc(C)c1NC(=O)COC(=O)c1c(C)nn(-c2ccccc2)c1C 11.2 µM
COc1cccc2sc(NNC(=O)c3nc4ccccc4s3)nc12 12.6 µM
Cc1ccccc1C(OCCN(C)C)C1CCCCC1 (stereo not given) 3.16 µM
N#CCC(=O)Nc1ccc(C(=O)OCC(=O)Nc2sc3c(c2C#N)CCCC3)cc1 50.1 µM
O=C(CCc1ccccc1)NNc1ccc(F)cc1 31.6 µM
N#C/C(=C\C1=C(N2CCOCC2)C(=C\c2ccccc2)/CC1)C(=O)Nc1ccccc1F 7.08 µM
CC(=O)NC(=S)NNC(=O)c1ccc(Br)cc1 8.91 µM
Cc1ccc(C(=O)c2c(NC(=O)c3ccncc3)sc3c2CCCC3)cc1 15.8 µM
O=C(C1=C(O)C(=O)N(CCOCCO)C1c1ccccn1)c1cccs1 (stereo not given) 28.2 µM
